The subject of assay [1] is (+)-isopinocamphone A-neuron OSN class. The assay can be described thus: net action potential response of A-neuron (blank-subtracted) (spikes/s (Hz)); higher = stronger excitation. The conditions noted are these: 10 µg on filter paper; neuron: A neuron (large spike amplitude). The gist of the method:
(§1)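 Each compound was loaded at 10 μg in paraffin oil onto filter paper in a pipette and puffed for 0.5 s at 0.3 L/min into a humidified, charcoal-filtered airstream flowing at 1.8 L/min. Tungsten electrodes recorded from single sensilla on one fixed antenna of live lab-reared adult Ips typographus. The response was a spike rate in spikes/s from the A-neuron (large amplitude) or B-neuron (small amplitude), counted in AutoSpike, corrected for the pre-stimulus count and for the blank, and averaged across sensilla. Counting windows lasted 0.5 s, and 1–4 sensilla were used.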

Assay [2] has as its system (+)-trans-4-thujanol A-neuron OSN class. The assay is described as above. The conditions noted are these: 10 µg on filter paper; neuron: A neuron (large spike amplitude). The procedure, abridged:
as §1

Assay [3] concerns (5S,7S)-trans-conophthorin A-neuron OSN class. The description is as above. The conditions noted are these: 10 µg on filter paper; neuron: A neuron (large spike amplitude). The procedure, abridged: as §1
The subject of assay [4] is myrcene A-neuron OSN class. The assay is described as above. The conditions noted are these: 10 µg on filter paper; neuron: A neuron (large spike amplitude). The gist of the method:
as §1

For assay [5], the system named is p-cymene A-neuron OSN class. The description is as above. The conditions noted are these: 10 µg on filter paper; neuron: A neuron (large spike amplitude). The procedure, abridged: as §1
For assay [6], the system named is ipsdienol A-neuron OSN class. The assay is described as above. The conditions noted are these: 10 µg on filter paper; neuron: A neuron (large spike amplitude). The gist of the method:
as §1

Assay [7] relates to lanierone-responsive B-neuron OSN class (ItypOR36). Put plainly: net action potential response of lanierone B-neuron (blank-subtracted) (spikes/s (Hz)); higher = stronger excitation. The conditions noted are these: 10 µg on filter paper, neuron: B neuron (small spike amplitude). The gist of the method:
as §1

Where [8] appears, read: co-localized A-neuron class: (4S)-cis-verbenol.
The mark [9] stands for this setting: co-localized A-neuron class: (5S,7S)-trans-conophthorin.
Setting [10] is: co-localized A-neuron class: (+)-isopinocamphone.
Where [11] appears, read: co-localized A-neuron class: (+)-trans-4-thujanol.
Setting [12] is: co-localized A-neuron class: ipsdienol.
Setting [13] is: co-localized A-neuron class: myrcene.
Where [14] appears, read: co-localized A-neuron class: p-cymene.

± gives the standard deviation of the averaged measurements.

As to `CC/C=C\CCO`, the “net action potential response” value in assay [1] was 10.7 ± 27; in assay [2] it was 74.5 ± 42; in assay [3], -2 ± 4; in assay [4], 6; in assay [5] it was 0 ± 4.
On to `C=CC(O)CCCCC` (racemic) [(±)-1-Octen-3-ol], for which the “net action potential response” value in assay [1] is -4.67 ± 1.1; in assay [2] it was 33 ± 24; in assay [3] it was 1.5 ± 2.5; in assay [4], 2; in assay [5], 1.33 ± 1.1.
As to `CCC1CCC2(CCCO2)O1` (racemic) [(±)-Chalcogran], the “net action potential response” value in assay [1] is -3.33 ± 1.1; in assay [2], 9 ± 10; in assay [3] it was 175 ± 15; in assay [4], 2; in assay [5], 0.667 ± 3.1.
Turning to `CCC/C=C\CO`, the “net action potential response” value in assay [1] was 18 ± 19; in assay [2], 25.5 ± 12; in assay [3] it was -2 ± 6; in assay [4], 2; in assay [5], 0.
As for `C[C@H]1C(=O)C[C@H]2C[C@@H]1C2(C)C` [(-)-Pinocamphone], the “net action potential response” value in assay [1] is 119 ± 57; in assay [2], -0.5 ± 1.9; in assay [3] it was 2 ± 2; in assay [6], -2.67 ± 1.1; in assay [4], 0; in assay [5] it was 3.33 ± 3.1.
For the compound `CC1=CCC2CC1C2(C)C` (stereo not drawn) [(-)-α-Pinene], the “net action potential response” value in assay [1] was 4 ± 3.5; in assay [2] it was -0.5 ± 1.9; in assay [3], 2.67 ± 3.1; in assay [6], 1.33 ± 2.3; in assay [4] it was 2; in assay [5] it was 5.33 ± 6.4.
On to `C=CC(=C)C[C@@H](O)CC(C)C` (racemic) [(±)-Ipsenol], for which the “net action potential response” value in assay [1] is -1.33 ± 5; in assay [2] it was 2 ± 2.8; in assay [3] it was -1.33 ± 6.1; in assay [6], 19.3 ± 15; in assay [4], -2; in assay [5], -4.
Turning to `C[C@@H]1C(=O)C[C@H]2C[C@@H]1C2(C)C` [(+)-Isopinocamphone], the “net action potential response” value is 172 ± 28 in assay [1]; -2 ± 5.9 in assay [2]; 1.33 ± 1.1 in assay [3]; -4 in assay [4]; -3.33 ± 2.3 in assay [5].
The like results for `CC1=CCC2CC1C2(C)C` (stereo not drawn) [(+)-α-Pinene] were, in that order, 3.33 ± 3.1, 2.5 ± 3, -1.5 ± 6.8, 4 and 2.67 ± 1.1.
For the compound `CCCCCC(O)CC` (racemic) [(±)-3-Octanol], the “net action potential response” value was 10 ± 10 in assay [1]; 57.5 ± 45 in assay [2]; 13 ± 10 in assay [3]; -0.667 ± 5 in assay [6]; 6 in assay [4]; 3.33 ± 2.3 in assay [5].
With `C=C(C)C1CC=C(C)C(=O)C1` (racemic) [(±)-Carvone], the “net action potential response” value is -1.33 ± 1.1 in assay [1]; 1 ± 2.6 in assay [2]; 1 ± 3.5 in assay [3]; 0 in assay [4]; 30 ± 22 in assay [5].
On to `CCCCCC=O` [Hexanal], for which the “net action potential response” value in assay [1] amounted to 4.67 ± 3.1; in assay [2], 0.5 ± 4.4; in assay [3], 2.67 ± 7.6; in assay [4], 4; in assay [5], 2 ± 3.5; in assay [7] (setting [8]), 0.667 ± 3.1. Moreover, the “net action potential response” value in assay [7] (setting [9]) is -0.667 ± 1.1; in assay [7] (setting [10]) it was -1.33 ± 9; in assay [7] (setting [11]) it was -3 ± 2.6; in assay [7] (setting [12]) it was -3.33 ± 4.2; in assay [7] (setting [13]) it was 2; in assay [7] (setting [14]), 3.33 ± 4.6.
For `C=Cc1ccc(OC)cc1` [4-Vinyl anisole], the “net action potential response” value in assay [1] is -0.667 ± 4.2; in assay [2] it was 1.5 ± 3.4; in assay [3], -1.33 ± 3.1; in assay [6] it was 2 ± 6; in assay [4] it was -2; in assay [5], 15.3 ± 14.
Consider `COc1ccc(C)cc1OC` [3,4-Dimethoxytoluene], for which the “net action potential response” value in assay [1] turned out to be 0.667 ± 3.1; in assay [2], 1.5 ± 3.8; in assay [3], 2.67 ± 6.4; in assay [4], 4; in assay [5], 1.33 ± 1.1; in assay [7] (setting [8]) it was 5.33 ± 11. Moreover, the “net action potential response” value is 0 ± 7.2 in assay [7] (setting [9]); 1.33 ± 2.3 in assay [7] (setting [10]); -1.5 ± 3.4 in assay [7] (setting [11]); 2 ± 6 in assay [7] (setting [12]); 2 in assay [7] (setting [13]); -2 ± 6.9 in assay [7] (setting [14]).
In the case of `OCCc1ccccc1` [2-Phenylethanol], the “net action potential response” value is 7.33 ± 3.1 in assay [1]; 3.5 ± 4.7 in assay [2]; 0 ± 1.6 in assay [3]; -2.67 ± 3.1 in assay [6]; 0 in assay [4]; 2.67 ± 3.1 in assay [5].
Regarding `C=C1[C@@H]2CC[C@@H](C2)C1(C)C` (racemic) [(±)-Camphene], the “net action potential response” value in assay [1] was -2 ± 2; in assay [2] it was 1.5 ± 1; in assay [3], -2.67 ± 3.1; in assay [4] it was 0; in assay [5], -3 ± 1.4; in assay [7] (setting [8]), -3.33 ± 8.3. Also, the “net action potential response” value is 0 ± 2 in assay [7] (setting [9]); -3.33 ± 1.1 in assay [7] (setting [10]); 0 ± 3.6 in assay [7] (setting [11]); 3.33 ± 2.3 in assay [7] (setting [12]); -4 in assay [7] (setting [13]); 0 in assay [7] (setting [14]).
As for `CC1(C)C2CC=C(CO)C1C2` (racemic) [(±)-Myrtenol], the “net action potential response” value in assay [1] is 1.33 ± 5; in assay [2], 1.5 ± 2.5; in assay [3], -1 ± 3.5; in assay [4], 2; in assay [5], 1.33 ± 3.1; in assay [7] (setting [8]) it was -0.667 ± 3.1. Moreover, the “net action potential response” value in assay [7] (setting [9]) was 2.5 ± 6; in assay [7] (setting [10]), -1.33 ± 3.1; in assay [7] (setting [11]), 0 ± 2.3; in assay [7] (setting [12]), -2 ± 14; in assay [7] (setting [13]) it was -6; in assay [7] (setting [14]), 0 ± 2.
With `C=Cc1ccccc1` [Styrene], the “net action potential response” value in assay [1] was 5.33 ± 6.1; in assay [2] it was 8.5 ± 18; in assay [3] it was 6 ± 7.2; in assay [4], -2; in assay [5], 18.7 ± 15; in assay [7] (setting [8]) it was -6 ± 8.7. For the same compound, the “net action potential response” value in assay [7] (setting [9]) was -1.33 ± 1.1; in assay [7] (setting [10]), -4.67 ± 4.6; in assay [7] (setting [11]) it was -0.5 ± 6.6; in assay [7] (setting [12]), -1.33 ± 4.6; in assay [7] (setting [13]), 4; in assay [7] (setting [14]), -6 ± 2.8.

The values above are taken from the supplement of paper PMC11577813, “Eurasian spruce bark beetle detects lanierone using a highly expressed specialist odorant receptor, present in several functional sensillum types” (BMC Biology, 2024).
